The sample as a whole holds a higher share of hits than the screen did.
TDP1 cell CPT: growth inhibition of DT40 Tdp1-/-;hTDP1 cells with camptothecin (screen for TDP1 inhibitors); chicken DT40 Tdp1-/-;hTDP1 cells + 20 nM CPT, ATP luminescence, 48 h; Potency, µM (highest dose often 46.2 µM), hits mostly inhibitors; 12% of 420,000 active; note: nearly all actives have a fitted effect of over 55% in size
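Chicken DT40 Tdp1-/- cells complemented with human TDP1, 400 cells/well, exposed to compounds plus 20 nM camptothecin for at least 48 h at 37 C; viability read as ATP content by CellTiter-Glo luminescence.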
12-LOX inh: inhibitors of human 12S-lipoxygenase ALOX12 | AID 1671190 | 1.1% of 580,000 active | P18054 | Potency, µM (top dose mostly 108 µM), most hits filed as inhibitors | purified 12hLO, xylenol orange hydroperoxide absorbance
Target sequence (P18054 whole entry, looked up): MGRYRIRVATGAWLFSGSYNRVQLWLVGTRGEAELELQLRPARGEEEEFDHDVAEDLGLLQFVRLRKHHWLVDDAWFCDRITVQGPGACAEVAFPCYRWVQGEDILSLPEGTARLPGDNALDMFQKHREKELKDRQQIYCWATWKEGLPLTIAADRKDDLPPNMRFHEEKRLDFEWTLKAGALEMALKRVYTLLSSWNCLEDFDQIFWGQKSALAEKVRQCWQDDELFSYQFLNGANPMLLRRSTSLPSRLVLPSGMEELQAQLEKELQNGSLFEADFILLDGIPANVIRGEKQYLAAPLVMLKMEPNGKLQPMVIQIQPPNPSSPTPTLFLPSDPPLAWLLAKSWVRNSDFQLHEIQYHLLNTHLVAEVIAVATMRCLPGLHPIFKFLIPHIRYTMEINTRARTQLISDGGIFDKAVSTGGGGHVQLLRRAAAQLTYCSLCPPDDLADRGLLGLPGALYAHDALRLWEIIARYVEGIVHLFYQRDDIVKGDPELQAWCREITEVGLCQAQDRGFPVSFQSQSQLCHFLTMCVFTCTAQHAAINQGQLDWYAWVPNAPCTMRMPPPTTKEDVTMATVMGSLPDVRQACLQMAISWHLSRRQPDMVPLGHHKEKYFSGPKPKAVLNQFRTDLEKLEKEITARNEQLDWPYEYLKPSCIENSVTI
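Purified human 12hLO (150 nM final) in 25 mM Hepes, 0.01% Triton X-100, pH 7.0 was preincubated 15 min at room temperature with compound. Then 40 uM arachidonic acid was added, 30 min. Hydroperoxide was read by Fe-XO absorbance ratio 573/405 nm.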
HT1080 IDH1KD tx: HT-1080 IDH1 knockdown cell toxicity (counter line) | 2% of 360,000 active | HT-1080 IDH1 knockdown viability, ATP luminescence, 48 h | Potency, µM (top dose mostly 46.1 µM), actives largely listed as cytotoxic
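Luminescent ATP read-out (CellTiter-Glo, 10 min at room temperature) after 48 h compound exposure at 37 °C gave viability of IDH1-knockdown HT-1080 cells. Activity was normalised to DMSO and cell-free wells, then fitted as concentration-response curves.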
DT40 TDP1 no CPT: qHTS for Inhibitors of human tyrosyl-DNA phosphodiesterase 1 (TDP1): qHTS in cells in absence of CPT | 15% of 420,000 active | Potency, µM (titrated, usually from 46.2 µM), most hits filed as inhibitors | DT40 Tdp1-/- hTDP1 cells, no CPT, ATP luminescence, 48 h; note: nearly all actives have a fitted effect of over 55% in size
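Camptothecin absent (DMSO only). Human TDP1-complemented DT40 knockout cells, 400 cells/well, 37 °C for minimum 48 hr; ATP measured via CellTiter-Glo, 30 min dark incubation, luminescence.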
HT1080-NT tox: kills 2HG-producing HT-1080-NT fibrosarcoma cells. Potency, µM (highest dose often 46.1 µM), usual class: cytotoxic. AID 686970. HT-1080-NT fibrosarcoma viability, CellTiter-Glo ATP luminescence, 48 h. 1.6% of 360,000 active;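 note: NT is the 2HG producing partner of a matched IDH1 knockdown line; nearly all actives have a fitted effect of over 55% in size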
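Fibrosarcoma NT cells, 750 per well in 5% FBS RPMI, were exposed to compound for 48 hours. Viability: CellTiter-Glo luminescence.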
IL1B secr inh: inhibitors of inflammasome signaling (IL-1 beta secretion); THP-1 LPS/ATP IL-1B secretion, AlphaLISA, 16 h; active compounds read low; activity change, % at 57.5 µM; 4.7% of 360,000 active; AID 743279; in the data active = activity change below about -50%; inconclusive = mostly about -30% to -49%
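Secreted IL-1B measured by AlphaLISA bead assay after 16 h compound exposure of THP-1 cells; compounds (final up to 57.5 uM) added 1 h before LPS (250 ng/mL) and ATP (1.25 mM) stimulation; lower signal means less secretion.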
Each line names hits and unclear results; the compound was inactive in the other large screens. Unless noted, calls come from the whole dose curve; as a rule, active = well fitted curve in the direction sought with a large enough effect; inconclusive = small, poorly fitted or top-dose-only effect, or another doubt; inactive = no such curve, though single readings can be large; an effect the other way counts as inactive or inconclusive.

N#CC(C(=O)OC1CCCCC1)c1nc2ccccc2nc1N1CCCCC1 (configuration not stated)	none (no result: TDP1 cell CPT, HT1080 IDH1KD tx, DT40 TDP1 no CPT, HT1080-NT tox, IL1B secr inh)
O=C(NCCS(=O)(=O)N1CCN(c2ccccc2F)CC1)c1cccs1	none
CCN(CC)C(=O)c1ccc(COc2ccc(Cl)c(C)c2)o1	TDP1 cell CPT 16µM, HT1080 IDH1KD tx inconclusive, DT40 TDP1 no CPT 13µM, HT1080-NT tox inconclusive
Cc1ccc(NC(=O)CSC(C)C(=O)Nc2cc(C)on2)cc1 (configuration not stated)	none (no result: TDP1 cell CPT, HT1080 IDH1KD tx, DT40 TDP1 no CPT, HT1080-NT tox, IL1B secr inh)
COc1ccc(-c2cn(-c3ccccc3)c(=S)[nH]2)cc1OC	12-LOX inh inconclusive
Cc1ccc(CNC(=O)N2CCn3nnc(CCC(=O)NC4CC4)c3C2)cc1	none (no result: TDP1 cell CPT, HT1080 IDH1KD tx, DT40 TDP1 no CPT, HT1080-NT tox, IL1B secr inh)
Cc1ccc(S(=O)(=O)N2CCN(c3ccc(C(=O)N4CCOCC4)cc3[N+](=O)[O-])CC2)cc1	TDP1 cell CPT 18µM, DT40 TDP1 no CPT 12µM
CC1CCN(c2nc3ccccc3nc2C(C#N)C(=O)OC2CCCCC2)CC1 (configuration not stated)	TDP1 cell CPT 16µM, DT40 TDP1 no CPT inconclusive (no result: 12-LOX inh)
O=C(NC1CCCC1)C(c1ccc(Cl)cc1)N(Cc1ccc(F)cc1)C(=O)CCl (configuration not stated)	TDP1 cell CPT 2.6µM, DT40 TDP1 no CPT 2.6µM, IL1B secr inh inconclusive (no result: 12-LOX inh)
CCOc1cc(C)c(C(C)C)cc1S(=O)(=O)Nc1cccnc1	none (no result: TDP1 cell CPT, HT1080 IDH1KD tx, DT40 TDP1 no CPT, HT1080-NT tox, IL1B secr inh)
CCn1c(CN2CCN(c3cccc(Cl)c3)CC2)nc2c1c(=O)[nH]c(=O)n2C	TDP1 cell CPT inconclusive, DT40 TDP1 no CPT 18µM (no result: HT1080 IDH1KD tx, HT1080-NT tox, IL1B secr inh)
N=C(C[C@@H](O)COc1ccccc1-c1ccccc1)N1CCCCC1	TDP1 cell CPT 3µM, 12-LOX inh inconclusive, DT40 TDP1 no CPT 3.8µM (no result: HT1080 IDH1KD tx, HT1080-NT tox, IL1B secr inh)
COc1ccc(S(=O)(=O)N2CCOCC2)cc1NC(=O)CN1CCCC1	none
CCCc1ccc(C(=O)O/N=C(\N)c2ccccn2)cc1	TDP1 cell CPT inconclusive, HT1080 IDH1KD tx inconclusive, HT1080-NT tox inconclusive, IL1B secr inh -58
COc1ccc(-c2nc(C#N)c(N3CCC(C(N)=O)CC3)o2)cc1	12-LOX inh inconclusive
Cc1ccc2[nH]c(=O)c(CN(CCO)Cc3nnnn3Cc3ccco3)cc2c1	DT40 TDP1 no CPT inconclusive (no result: 12-LOX inh, HT1080 IDH1KD tx, HT1080-NT tox, IL1B secr inh)
Oc1ccccc1-c1nc(NCC2CCCO2)c2ccccc2n1 (configuration not stated)	TDP1 cell CPT inconclusive, HT1080 IDH1KD tx inconclusive, DT40 TDP1 no CPT inconclusive, HT1080-NT tox inconclusive, IL1B secr inh inconclusive
COc1ccccc1Nc1nc(NCC2CCCO2)c2ccccc2n1 (configuration not stated)	TDP1 cell CPT 23.1µM, 12-LOX inh inconclusive, HT1080 IDH1KD tx inconclusive, DT40 TDP1 no CPT 20.6µM (no result: IL1B secr inh)
O=C(COc1ccccc1Cl)N1CCC(c2nc3ccccc3o2)CC1	none (no result: TDP1 cell CPT, HT1080 IDH1KD tx, DT40 TDP1 no CPT, HT1080-NT tox, IL1B secr inh)
CC1CCN(C(=O)c2ccccc2SCC(=O)NCC2CCCCC2)CC1	TDP1 cell CPT inconclusive
COc1ccc(CCC(=O)N2CCCC2c2nc(C3CCOCC3)no2)cc1 (configuration not stated)	none (no result: TDP1 cell CPT, HT1080 IDH1KD tx, DT40 TDP1 no CPT, HT1080-NT tox, IL1B secr inh)
Cc1cccc(Cc2cnc(N3C(=N)SC(c4ccccc4)C3=O)s2)c1 (configuration not stated)	TDP1 cell CPT 29.1µM, DT40 TDP1 no CPT 25.9µM
CC(C)(C)NC(=O)CCN(/N=C/c1ccccc1)C1=NS(=O)(=O)c2ccccc21	TDP1 cell CPT inconclusive, DT40 TDP1 no CPT 16µM
Cc1ccc(S(=O)(=O)c2nc(S(C)(=O)=O)sc2N2CCC(C(N)=O)CC2)cc1	none
CCOc1ccc2c(c1)cc(C(=O)NCc1ccco1)n2C	12-LOX inh 18µM (no result: TDP1 cell CPT, HT1080 IDH1KD tx, DT40 TDP1 no CPT, HT1080-NT tox, IL1B secr inh)
CCCCCC(=O)N1C[C@@H](n2cc(COC(=O)c3ccccc3)nn2)[C@H](O)C[C@@H]1c1ccc(Cl)cc1	TDP1 cell CPT inconclusive, DT40 TDP1 no CPT inconclusive
Fc1ccc(-c2cnc(COc3ccc(Cl)cc3)o2)cc1	12-LOX inh 14µM (no result: TDP1 cell CPT, HT1080 IDH1KD tx, DT40 TDP1 no CPT, HT1080-NT tox, IL1B secr inh)
CN(C)c1cccc(C(=O)Nc2ccc(Nc3ccccc3)cc2)c1	none (no result: TDP1 cell CPT, HT1080 IDH1KD tx, DT40 TDP1 no CPT, HT1080-NT tox, IL1B secr inh)
COc1ccccc1-n1cc2c(c1-c1ccc(C)cc1)c(=O)n(C)c(=O)n2C	none (no result: TDP1 cell CPT, HT1080 IDH1KD tx, DT40 TDP1 no CPT, HT1080-NT tox, IL1B secr inh)

Compound activity from PubChem BioAssay.
